In PubChem BioAssay (NCI):
Compounds without any hit were thinned out: in the full panel of roughly 83,000, 20% have a hit.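 Single-concentration screen, 48 h exposure, 96-well plates. Endpoint: percent growth. Below 10 = active.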 Calls of active or inactive are those of the source.

What follows are compounds tested on HL-60(TB) leukemia (assay: NCI-60 one-dose screen, 48 h (100 = growth as untreated, 0 = no growth, -100 = all killed)). Conditions: 10 µM unless noted.
With `O=[N+]([O-])c1ccc(C(Br)c2ccc([N+](=O)[O-])cc2)cc1` the growth was 57.6% (inactive). `CC(C)(C)CC(C)(C)c1ccc(OCCSC(=N)N)cc1` was tested, and the growth was 22.2% (inactive). For `c1cnc2[nH]cc(-c3nc(-c4ccsc4)cs3)c2c1`, the growth was 104% (inactive). `CN(C)C(=S)N=Nc1c(O)[nH]c2ccccc12` was tested, and the growth was -40.3% (active). With `c1ccc(-c2oc(-c3ccccc3)c(CN3CCCCC3)c2CN2CCCCC2)cc1` the growth was 27% (inactive). With `CC(C)CCC[C@@H](C)[C@H]1CC[C@H]2[C@@H]3CC[C@H]4C/C(=N/O)CC[C@]4(C)[C@H]3CC[C@]12C` the growth was 104% (inactive). With `Cn1c(-c2ccccc2)cc(=O)cc1-c1ccccc1` the growth was 99.8% (inactive). In the case of `N[C@@H]1CCC[C@H]1NCCCCN1C(=O)c2cccc3cccc(c23)C1=O`, the growth is reported as 91.1% (inactive). For `COc1ncc(-c2ccc3ncnc(Nc4cccc(Cl)c4)c3c2)cc1NS(=O)(=O)CCN1CCOCC1`, the growth was 23.9% (inactive). For `CSc1nc2sc3cccc(Cl)c3n2c(=N)c1C#N`, the growth was 91.8% (inactive). With `COc1ccc(-c2cc(-c3cccnc3)nc(S(=O)(=O)CC(=O)Nc3ccc(C)cc3)c2C#N)cc1OC` the growth was 113% (inactive). With `COc1ccc(OC)c(NC(=O)c2sc3nc4c(cc3c2N)C(=O)CCC4)c1` the growth was 88.4% (inactive). `O=C(Nc1ccc(Cl)cc1)c1cc(NCc2cc(O)ccc2O)ccc1O` was tested, and the growth was 0.347% (active). In the case of `O=C(CSc1nc2c(n1Nc1ccccc1)-c1ccccc1SC2)Nc1nc(-c2ccc(Cl)cc2)cs1`, the growth is reported as 104% (inactive). With `CCOC(CN=Cc1cc(C)c2[nH]c3ccccc3c2c1C)OCC` the growth was 76.6% (inactive). With `COc1ccc2c(c1OC)C(=O)O[C@H]2[C@H]1c2c(cc3c(c2OC)OCO3)CCN1C` the growth was 31.9% (inactive). `COc1cc(-c2nc3occn3c2-c2ccnc(NCCCNS(=O)(=O)c3ccccc3)n2)ccc1F` was tested, and the growth was 39.6% (inactive). With `Nn1c(SCC(=O)Nc2ccc(Cl)cc2)nnc1-c1cc(F)c(Cl)cc1Cl` the growth was 84.5% (inactive). For `O=C(CSc1nnc2sc(Nc3cccc(Cl)c3)nn12)c1ccc(F)cc1`, the growth was 82.7% (inactive). In the case of `COc1cc2cc(NCc3ccc(OC(F)F)cc3)nc(C)c2cc1OC`, the growth is reported as 38.7% (inactive). For `COc1ccc(/C=C2\COc3ccc(O)cc3C2=O)cc1`, the growth was -33.1% (active). For `Nc1c(C(=O)C[C@@H](N)CO)ccc2c1C(=O)CCO2`, the growth was 51.9% (inactive). With `N#C/C(=C/C=C/c1cccc(Cl)c1)S(=O)c1ccccc1` (configuration not stated) the growth was -18.9% (active). `CCCCCCCCCCCCCC[n+]1ccc2c(C)c3c(c(C)c2c1)c1cc(O)ccc1n3CC` was tested, and the growth was -40.6% (active). In the case of `CCc1c2c(nc3ccc(OC(=O)N4CCC(N5CCCCC5)CC4)cc13)-c1cc3c(c(=O)n1C2)COC(=O)[C@]3(O)CC`, the growth is reported as -14% (active). In the case of `O=C1CCC/C=C\C[C@H]2C=CC(=O)/C2=C/C[C@H](C/C=C\CC(F)(F)F)O1`, the growth is reported as -16.6% (active). In the case of `CN(C)CN1CCN(c2ccc3nc(-c4ccc5nc(-c6ccc(C(F)(F)F)cc6)[nH]c5c4)[nH]c3c2)CC1`, the growth is reported as 59.6% (inactive). For `COc1ccc(-c2[nH]c(=S)n(C(CC3(C)NCC(=O)N3n3c(-c4ccccc4)cc(C)nc3=S)c3ccc(OC)cc3)c(=O)c2Br)cc1` (configuration not stated), the growth was 59.6% (inactive). For `COc1ccc(-c2cc(/C=C3\C(=O)Nc4ccc(Cl)cc43)[nH]n2)cc1`, the growth was 22.6% (inactive). `O=C1CC[C@@H](C(=O)N[C@H]2CSSC[C@@H](C(=O)N/C=C/c3ccc(O)cc3)NC(=O)[C@H](Cc3ccccc3)NC(=O)[C@@H]3CCCN3C(=O)[C@@H]3CCCN3C2=O)N1` was tested, and the growth was 74% (inactive). With `COc1ccc(-c2nc(C#N)c(NCC(c3ccc(Cl)cc3)N3CCCCC3)o2)cc1` (configuration not stated) the growth was 74.3% (inactive). In the case of `N#Cc1cc(-c2nc3ccccc3s2)c(=O)n(NS(=O)(=O)c2ccccc2)c1N`, the growth is reported as 103% (inactive). With `Cn1ccnc1C(=O)/C=C/c1ccc(CC(=O)Nc2cc(F)c(F)c(F)c2)cc1` the growth was -31.2% (active). `Cn1ccnc1C(=O)/C=C/c1ccc(CC(=O)Nc2cc(C(F)(F)F)cc(C(F)(F)F)c2)cc1` was tested, and the growth was 16.1% (inactive). In the case of `Nc1ccc(N=Nc2ccc(S(=O)(=O)O)cc2)c2ccccc12`, the growth is reported as 62.8% (inactive). With `CCCCCCCCCCCCC1C/C=C\CCCC(=O)O1` (configuration not stated) the growth was 88.4% (inactive). `CCOc1cc(/C=C/C(=O)C(C(=O)/C=C/c2ccc(OC(=O)CNc3nc4ccccc4[nH]3)c(OCC)c2)C(=O)CNc2nc3ccccc3[nH]2)ccc1OC(=O)CNc1nc2ccccc2[nH]1` was tested, and the growth was -44.4% (active).
